# High-throughput results deposited in PubChem BioAssay by The Scripps Research Institute Molecular Screening Center.
# The list is not random: actives were taken first. Their share in the collection is about 2.5%.
# ULK1 inh = ULK1 kinase inhibitors, primary screen, biochemical, AlphaScreen | Serine/threonine-protein kinase ULK1 (Homo sapiens), O75385 | AlphaScreen Atg13 phosphorylation by ULK1, luminescence | inhibition, % at 5.96 µM | 30,000 tested, 1.9% active | AID 1259251, 2017; in the data active means inhibition above about 43%;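 further: 0% = median of compound wells and 100% = no enzyme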
# Target sequence (O75385 whole entry, looked up): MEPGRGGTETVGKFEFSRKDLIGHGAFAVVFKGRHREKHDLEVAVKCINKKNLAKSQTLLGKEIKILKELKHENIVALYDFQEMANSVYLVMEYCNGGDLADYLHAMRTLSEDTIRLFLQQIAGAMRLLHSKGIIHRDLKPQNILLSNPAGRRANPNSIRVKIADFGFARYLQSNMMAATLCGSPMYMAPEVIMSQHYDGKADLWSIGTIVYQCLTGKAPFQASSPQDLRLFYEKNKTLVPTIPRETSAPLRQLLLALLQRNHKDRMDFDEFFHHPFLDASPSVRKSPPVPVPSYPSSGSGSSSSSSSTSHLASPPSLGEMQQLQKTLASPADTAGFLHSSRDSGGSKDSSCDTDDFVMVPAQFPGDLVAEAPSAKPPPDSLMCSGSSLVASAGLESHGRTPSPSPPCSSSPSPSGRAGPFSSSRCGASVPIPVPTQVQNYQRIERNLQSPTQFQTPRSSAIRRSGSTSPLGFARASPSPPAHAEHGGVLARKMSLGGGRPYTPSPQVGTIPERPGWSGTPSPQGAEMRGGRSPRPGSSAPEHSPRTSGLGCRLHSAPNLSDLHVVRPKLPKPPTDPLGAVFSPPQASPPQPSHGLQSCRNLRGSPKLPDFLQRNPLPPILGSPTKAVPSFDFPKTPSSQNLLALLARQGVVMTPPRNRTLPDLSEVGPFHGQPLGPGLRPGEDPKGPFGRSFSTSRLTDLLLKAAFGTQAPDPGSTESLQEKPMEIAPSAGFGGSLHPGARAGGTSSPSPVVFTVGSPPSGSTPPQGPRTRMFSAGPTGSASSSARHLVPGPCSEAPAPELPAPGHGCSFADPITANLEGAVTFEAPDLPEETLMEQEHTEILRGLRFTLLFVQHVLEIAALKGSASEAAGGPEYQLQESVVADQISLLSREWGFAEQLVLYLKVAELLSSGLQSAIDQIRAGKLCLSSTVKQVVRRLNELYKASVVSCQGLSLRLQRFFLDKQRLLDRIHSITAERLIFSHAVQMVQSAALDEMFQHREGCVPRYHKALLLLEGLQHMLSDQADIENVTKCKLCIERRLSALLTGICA
# ASK1 primary = ASK1 kinase inhibitors, primary screen, biochemical, AlphaScreen | Mitogen-activated protein kinase kinase kinase 5 (Homo sapiens), Q99683 | AlphaScreen MKK6 phosphorylation by ASK1, luminescence | inhibition, % at 7.44 µM | 22,000 tested, 0.99% active; in the data active means inhibition above about 35%;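 further: 0% = median of compound wells and 100% = no enzyme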
# Starred values were filed as active, the others as inactive; · = not tested or not shown.
SMILES,ULK1 inh,ASK1 primary
Cc1nc(C)n(-c2ccc(Nc3nccc(-c4cc(F)cc(-c5cnoc5)c4)n3)cc2)n1,45*,34
Cc1ncn(-c2ccc(Nc3nccc(-c4ccc(C#N)c(N5CCC(O)CC5)c4)n3)cc2)n1,-1,-6
Cc1cccc(CNC(=O)Nc2ccc(-c3cn[nH]c3)cc2)c1,8,2
CN1CCN(C(=O)c2ccc(-c3cc(NCCOc4ccccc4)nc(N)n3)cc2)CC1,-2,-1
Nc1ccn(C[C@@H](CO)OCP(=O)(O)O)c(=O)n1,-20,·
CN1CCCN(c2c(Cl)cccc2NC(=O)c2ccc(Br)o2)CC1,-1,-10
O=C(CCl)Nc1cc(C(F)(F)F)ccc1N1CCOCC1,7,·
CC(C)N(CCNC(=O)C1CCN(c2ccc(N3CCCC3CO)nn2)CC1)C(C)C (centres undefined),56*,2
N#Cc1cc(-c2ccnc(Nc3ccc(N4CCC(O)CC4)cc3)n2)cc(N2CCOCC2)c1,-62,32
Cc1[nH]ncc1-c1ccc(NC(=O)C2COc3ccc(F)cc3C2)c(N(C)CCN(C)C)c1 (centres undefined),2,-6
CS(=O)(=O)Nc1ccc(-c2ccnc(Nc3cccc(S(N)(=O)=O)c3)n2)cc1,58*,-20
O=C1CCCN1CCCNc1nc(NCCCN2CCCC2=O)c2[nH]cnc2n1,-2,0
CCN(CC)c1cc(-c2ccccc2F)nc(-c2cccnc2)n1,-20,·
COc1ccccc1-c1ccnc(Nc2ccc(S(N)(=O)=O)cc2)n1,-23,7
FC(F)(F)c1ccc(Cn2cnc3c(NCc4cccnc4)nc(-c4ccccc4)nc32)cc1,-41,12
CN(C)S(=O)(=O)Nc1ccc(-c2ccnc(Nc3ccc(S(N)(=O)=O)cc3)n2)cc1,48*,3
O=C(NCCc1ccccc1)c1ccc2cncc(-c3ccccc3)c2n1,55*,·
COc1cnc(Nc2ccc(N3CCOCC3)cc2)nc1-c1ccc(S(C)(=O)=O)cc1,46*,16
Nc1cccc(-c2ccc(C(=O)NCCc3ccc(O)cc3)s2)c1,43*,7
Oc1c(I)cc(I)c2cccnc12,51*,·
COc1ccc(-c2nc(NCc3nc4ccccc4[nH]3)c3[nH]cnc3n2)cc1,-8,-7
CCc1ccccc1N1C(=O)CC(N2CCc3ccccc32)C1=O (centres undefined),0,·
FC(F)(F)c1ccc(Cn2cnc3c(Nc4ccccc4)nc(Nc4ccc(N5CCOCC5)cc4)nc32)cc1,-18,28
c1cc(-c2ccc3nonc3c2)nc(Nc2ccc(N3CCOCC3)cc2)n1,0,14
CN1CCN(C(=O)c2ccc(-c3cc(NCc4nc5ccccc5[nH]4)nc(N)n3)cc2)CC1,19,-8
SMILES,ULK1 inh,ASK1 primary
CN(C)c1cccc(Nc2nc(NC3CC3)c3[nH]cnc3n2)c1,43*,34
COc1cc(CNc2ncc(-c3ccc(Br)cc3)n2C)cc(OC)c1O,-13,·
Cc1cnc(Nc2ccc3ncccc3c2)nc1Nc1ccc2c(c1)OCO2,-11,-29
CN1CCN(CCNC(=O)c2cccc(CN(C(=O)c3nc4ccc(-c5cn[nH]c5)cc4s3)C3CC3)c2)CC1,53*,-37
CC(C)n1cnc2c(NCCO)nc(Nc3cccc(N(C)C)c3)nc21,20,13
Cc1ncn(-c2ccc(Nc3ncc4cccc(-c5cccc6c5ccn6C)c4n3)cc2)n1,-5,-5
COc1cc(/C=N/Nc2nncn2/N=C/c2ccc(O)c(OC)c2)ccc1O,51*,·
COc1cc(N2CCOCC2)ccc1Nc1cc(Nc2cccc3c2C(=O)N(C)C3)c(C(F)(F)F)cn1,16,-1
Cn1cc(-c2ccc3cnc(Nc4ccc(-n5cnc(N6CCOCC6)n5)cc4)cc3c2)cn1,74*,11
O=C(NCCO)C1CCN(c2ccc(N3CCCC3CO)nn2)CC1 (centres undefined),-4,-5
c1cnc(Nc2nc(Nc3ccc(N4CCOCC4)cc3)c3ncn(C4CCCCC4)c3n2)nc1,2,-2
O=C(NCCCN1CCCC1=O)c1ccc2nc(Nc3ccncn3)sc2c1,28,-10
COCCNC(=O)c1ccc2c(c1)CC(c1nc(SCCN(C)C)c3cc(-c4cn[nH]c4)ccc3n1)CO2 (centres undefined),-8,9
O=C1CCCN1CCCNc1ccnc(-c2cccs2)n1,-3,-2
Cc1nc(C)n(-c2ccc(Nc3nccc(-c4cc(-n5cncn5)cc(-n5cncn5)c4)n3)cc2)n1,17,10
Cn1cc(-c2ccc3cnc(Nc4ccc(-n5cnc(N6CCOCC6)n5)cc4)nc3c2-c2ccccc2)cn1,-78,-17
Cc1cc(NCCOc2ccccc2)nc(Nc2nccc3ccccc23)n1,-6,2
OC1CCN(c2ccc(Nc3nccc(-c4cncc(N5CCOCC5)c4)n3)cc2)CC1,68*,6
CNC(=O)c1cc(F)ccc1Nc1cc(Nc2ccc(NC(C)=O)cc2)ncc1C(F)(F)F,79*,3
COc1ccc(CCNC(=O)c2ccnc(Nc3ccc4ncccc4c3)c2)cc1,-12,0
CCCCCCCCCCOc1cc2c(=O)c(C(=O)OCC)c[nH]c2cc1OCC,18,·
COc1cc2nc(N3CCN(Cc4ccc5c(c4)OCO5)CC3)nc(Nc3ccc4c(c3)OCO4)c2cc1OC,-19,11
c1cc(N2CCOCC2)ccc1Nc1nc(Nc2ccc(N3CCOCC3)cc2)c2ncn(C3CCCCC3)c2n1,53*,-12
CCCNC(=O)C1CCN(c2ccc(Nc3ccc(C(F)(F)F)cc3)nn2)CC1,12,-8
Cc1cc(N)nc(-c2ccc(C(=O)NC3CC3)cc2)n1,56*,3
SMILES,ULK1 inh,ASK1 primary
CC(C)n1cnc2c(Nc3ccccc3)nc(Nc3ccncc3)nc21,46*,-11
COc1cc(N2CCOCC2)ccc1Nc1cc(Nc2cccnc2)c(C(F)(F)F)cn1,19,30
Cc1cc(NCCO)nc(Nc2cccc(N(C)C)c2)n1,-18,6
Cc1nc(Nc2ccccc2)cc(-c2cncc(-c3ccccc3)c2)n1,0,·
CS(=O)(=O)c1ccc(-c2ccnc(Nc3ccc(C(N)C(F)(F)F)cc3)n2)cc1 (centres undefined),20,-21
CCN(CC)c1nc(NCCN2CCOCC2)nc(Nc2nc3ccccc3n2C)n1,7,-14
O=C(NCc1cccc(C(F)(F)F)c1)c1cnc(Nc2ccc(C(F)(F)F)cc2)s1,-11,-20
Cn1c(Nc2ccc(-n3cc(CC(=O)NC4CC4)c4ccccc43)nn2)nc2ccccc21,14,8
OCCNc1nc(Nc2ccc(-n3ccnc3)cc2)nc2nc[nH]c12,56*,-60
CNC(=O)c1ccccc1Nc1cc(Nc2ccc(N3CCOCC3)cc2OC)ncc1Br,86*,0
O=C(Nc1ccc(Nc2nccc(-c3ccc4nc(C5CC5)[nH]c(=O)c4c3)n2)cc1)N1CCCC1,59*,-44
FC(F)(F)c1cccc(CNc2ccnc(Nc3ccccc3)n2)c1,-20,-1
CNC(=O)c1ncccc1Nc1cc(Nc2ccc(C(=O)N(C)C)cc2OC)ncc1C(F)(F)F,24,16
CS(=O)(=O)Nc1ccc(-c2ccnc(Nc3ccc(-n4ccnn4)cc3)n2)cc1,66*,-28
c1cc(N2CCOCC2)ccc1Nc1nc(NCCN2CCOCC2)nc2c1ncn2C1CCCCC1,55*,-35
Cc1ncn(-c2ccc(Nc3ncc4cccc(-c5cnn(C(C)C)c5)c4n3)cc2)n1,66*,-10
